# Bioassay records (PubChem BioAssay)
# Rows were chosen to be rich in hits. Some 2.7% of all compounds tested hit in one or more screens of this group.
# Tau fibril ThT: blocks human tau fibril formation measured by thioflavin T. recombinant tau K18 P301L, heparin-induced fibrillization, ThT fluorescence. Potency, µM (top dose mostly 57.4 µM), actives largely listed as inhibitors. 270,000 compounds, 2.1% hits; note: nearly all actives have a fitted effect of over 55% in size
# Target sequence (P10636 561-689 P618L limits assumed): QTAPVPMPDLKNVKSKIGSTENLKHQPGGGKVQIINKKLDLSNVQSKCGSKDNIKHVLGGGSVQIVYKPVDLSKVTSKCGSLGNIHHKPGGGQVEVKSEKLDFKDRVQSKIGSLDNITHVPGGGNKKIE
#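 Fibril formation assay: tau K18 P301L at 15 uM with trace Alexa 594 label, heparin inducer 20 uM, pH 7 sodium acetate buffer, 37 C for 6 hr; endpoint ThT signal.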
# Tau fibril FP: tau fibrillization inhibition (FP). P10636. K18 P301L tau heparin fibrillization, Alexa594 FP, 6 h. Potency, µM (titrated, usually from 57.7 µM), actives largely listed as inhibitors. 280,000 compounds, 0.39% hits. AID 1468; note: nearly all actives have a fitted effect of over 55% in size
#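 Human tau K18 […] P301L fragment, 15 uM unlabeled plus 0.24 uM Alexa 594-labeled tau (final), with compound and 20 uM heparin in 100 mM sodium acetate pH 7; 6 hr at 37 C, then Alexa 594 FP read.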
# Coupling enz: counter-screen for Giardia aldolase inhibitors: coupling enzyme system; coupling enzyme system counterscreen, AmpLite Red fluorescence; activity change, negative = inhibition, % at 58.2 µM, hits read low; 290,000 compounds, 0.67% hits; in the data active = activity change below about -30%
#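 Counterscreen lacking aldolase: glyceraldehyde-3-phosphate coupling-enzyme reagent preincubated 10 min at RT with compound (at 57.5 uM final), then substrate/coupling system with AmpLite Red added; fluorescence read at 525/598 nm after 20 min RT.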
# Tau fluor counter: counter-screen for tau fibril formation inhibitors. tau K18 P301L Alexa594 fluorescence, heparin fibrillization. AID 1463. Potency, µM (top dose mostly 57.7 µM). 280,000 compounds, 0.93% hits; note: nearly all actives have a fitted effect of over 55% in size
#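 Human tau K18 P301L (15 uM unlabeled, 0.24 uM Alexa 594-labeled) in 100 mM sodium acetate pH 7 with 20 uM heparin, 6 hr at 37 C. ThT 30 uM added, 1 hr ambient; Alexa 594 FP and total fluorescence read at 555/632 nm.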
# Numbers stand for hits; i = inactive; ? = inconclusive; nt = not tested or not shown; [ ] = remark or other dose. Unless noted, calls come from the whole dose curve; as a rule, active = well fitted curve in the direction sought with a large enough effect; inconclusive = small, poorly fitted or top-dose-only effect, or another doubt; inactive = no such curve, though single readings can be large; an effect the other way counts as inactive or inconclusive.
SMILES,Tau fibril ThT,Tau fibril FP,Coupling enz,Tau fluor counter
Cc1ccc(-c2nnc(SCC(=O)N3CCCc4ccccc43)o2)cc1,i,i,nt,i
COc1ccc(NC(=O)C2=NN(C3CCS(=O)(=O)C3)C(=O)CC2)cn1 (stereo not drawn),i,i,-42.1,i
CCN(CC)CCn1c(-c2ccccc2)nc2c(NCc3ccccc3)nc(C)nc21,i,i,i,i
COc1ccc(CCNC(=O)C(=O)NCC(c2ccco2)S(=O)(=O)c2ccccc2)cc1OC (stereo not drawn),i,i,nt,i
COc1ccc(-c2nc(SCC(=O)Nc3ccc4c(c3)OCCO4)c(-c3ccccc3)[nH]2)cc1,?,?,nt,8.91µM[quencher]
Cc1ccc(NC(=O)CCn2c(=O)c3cccn3c3ccccc32)c(Cl)c1,?,i,nt,i
CN=CC1=C(O)c2ccccc2C1=O,i,i,i,i
COC(=O)/C=C1\S/C(=N\N=C\CC(=O)OC)NC1=O,7.1µM,i,i,i
Nc1c(C(=O)Nc2ccc(F)c(F)c2)sc2nc(-c3ccncc3)ccc12,?,i,nt,?
O=C(NCCCO)c1ccc2nc(-c3ccco3)c(-c3ccco3)nc2c1,5µM,8.9µM,i,4.5µM[quencher]
CCOC(=O)c1ccc(NC(=O)c2cn(-c3ccccc3)nc2-c2ccncc2)cc1,i,28µM,i,?
Cn1cccc1/C=C1\SC(=S)N(NC(=O)c2ccccc2O)C1=O,7.94µM,i,i,?
Nc1c(C(=O)Nc2nc3ccccc3s2)sc2nc(-c3cccs3)ccc12,?,i,i,13µM[quencher]
COc1ccccc1[C@H]1C(c2ccc(F)cc2)=NN(c2ccccc2)[C@@H]1CO,?,?,i,?
COc1ccccc1-c1noc(CCCC(=O)Nc2cc(C)ccc2C)n1,i,i,nt,i
CN(C)S(=O)(=O)c1cc(NC(=O)CSc2nn(-c3ccc(Cl)cc3)c(=S)s2)ccc1Cl,?,25µM,i,?
CC(C)=NNc1nc(-c2ccc([N+](=O)[O-])cc2)cs1,8.9µM,i,i,i
COc1cccc(=O)c2c(C)n(-c3cc(C)cc(C)c3)c(C)c12,28.2µM,?,i,i
CCOC(=O)C1=C(C)N=c2s/c(=C/c3ccccc3)c(=O)n2C1c1ccc(OC)c(OC)c1 (stereo not drawn),i,i,i,i
COc1cc(Nc2nc(-c3ccccc3)c3cc(C)ccc3n2)cc(OC)c1OC,16µM,?,i,?
CCOc1ccc(CNC(=O)c2ccc3nc(C(C)C)oc3c2)cc1,i,i,nt,i
CC1=C(C#N)C(=O)N(C2CCS(=O)(=O)C2)C(=O)/C1=C\c1ccco1 (stereo not drawn),nt,?,-31,?
C=CC1=C2C=C(C3CC3)N(CCN3CCOCC3)C=C2C(=O)C(C)(OC(=O)c2ccco2)C1=O (stereo not drawn),i[11.5 µM],i[11.6 µM],i,i[11.6 µM]
CCCC(=O)Nc1nnc(S(=O)(=O)N(C)c2ccccc2)s1,2.5µM,i,nt,?
Cc1cc(C(=O)Nc2nnc(C(F)(F)F)s2)cs1,nt,i,-34.6,i
SMILES,Tau fibril ThT,Tau fibril FP,Coupling enz,Tau fluor counter
CCc1ccccc1NC(=O)C(=O)NCC(c1cccnc1)N1CCN(c2ccccc2F)CC1 (stereo not drawn),i,i,nt,i
COCCN=c1scc(-c2ccccc2)n1/N=C/c1c[nH]c2ccccc12,13µM,?,i,10µM[quencher]
CCN(CC)c1nc(-c2ccccn2)nc(-c2ccccc2)c1C#N,i,i,i,i
COc1ccccc1NC(=O)c1c(NCc2ccc(OC)c(OC)c2OC)sc2c1CCCC2,?,i,nt,?
COc1ccc(NC(=S)Nc2nc(CC(=O)Nc3ccccc3OC)cs2)cc1,i,i,i,13µM[quencher]
Cc1cc(C(=O)N/N=C/c2cccc([N+](=O)[O-])c2O)n[nH]1,14.1µM,i,i,i
O=C1c2ccccc2C(Cc2ccnc(F)c2)(Cc2ccnc(F)c2)c2ccccc21,i,i,i,i
CC(=O)N1CCN(C2=Nc3cccc4cccc2c34)CC1,?,i,-47,i
CC(=O)Sc1nc(-c2ccccc2)[nH]c1S(=O)(=O)c1ccc(C)cc1,28µM,40µM,i,i
C=CCN1C(=O)/C(=C/c2ccc(O)cc2)S/C1=N/c1nccs1,?,?,i,3.55µM[quencher]
O=C(N/N=C/c1ccc([N+](=O)[O-])o1)c1cc(-c2ccc(-c3ccccc3)cc2)nc2ccccc12,i,i,i,i
CN(C)c1ccc(-c2nc3ccccn3c2/N=C/c2ccc(Br)cc2)cc1,14.1µM,?,i,?
O=C(COCc1cc(-c2ccco2)on1)Nc1cc(Cl)ccc1O,?,i,nt,?
Cc1ccc(C2=Nc3ccccc3N(CC(=O)Nc3ccccc3C)C(=O)C2)cc1C,i,i,nt,i
COc1ccc2sc(/C=C/c3ccccc3O)[n+](C)c2c1,?,i,i,16µM[fluorescent]
COc1ccc(Nc2c3c(nc4ccc(NC(=O)/C=C/c5cc(OC)c(OC)c(OC)c5)cc24)CCCC3)cc1OC,?,i,nt,?
CC(C)(C)c1ccc(/C([O-])=C(/C(=S)NCc2ccco2)[n+]2ccccc2)cc1,?,i,-30.4,i
COc1ccc(Cn2c(CO)cnc2SCc2ccc(F)cc2)cc1,i,i,nt,i
Cc1ccc2oc3c(c(=O)c2c1)C(c1ccccc1F)N(CCCN(C)C)C3=O (stereo not drawn),i,i,nt,i
O=c1c(N2CCOCC2)nsnc1N1CCOCC1,i,i,-53.8,i
COCCNC(=O)C1CCC(CNS(=O)(=O)c2ccc(F)cc2)CC1 (stereo not drawn),nt,nt,i,nt
COc1ccc2nc(NC(=O)c3nc(S(=O)(=O)Cc4ccccc4)ncc3Cl)sc2c1,8.91µM,i,nt,?
CCNC(=S)N(CCc1c(C)[nH]c2ccc(C)cc12)Cc1cccs1,?,?,i,14.1µM[quencher]
O=C(NCCO)Nc1ccc2nc(-c3ccco3)c(-c3ccco3)nc2c1,i,i,-36,i
CC(=O)Nc1cccc(C(=O)OC(C(=O)c2ccc(C)c(C)c2)c2ccccc2)c1 (stereo not drawn),i,16µM,i,?
SMILES,Tau fibril ThT,Tau fibril FP,Coupling enz,Tau fluor counter
Nc1nc2c(ncn2[C@@H]2O[C@H](COP(=O)(O)OP(=O)(O)O)[C@@H](O)[C@H]2O)c(=O)[nH]1,i,i,nt,i
CC(=O)N1CCc2cc(Br)cc(S(=O)(=O)CCC(=O)N3CCN(c4ccccc4Cl)CC3)c21,i,i,nt,i
COc1cccc(CSc2nc(-c3ccccc3F)nc3c2Cc2c(CO)cnc(C)c2O3)c1,i,i,nt,i
O=c1c(CCc2ccccc2)nc2cnc(N3CCOCC3)nc2n1-c1ccccc1,nt,nt,i,nt
O=C1NCCCC2c3c(cc(Br)c(O)c3Br)OC12N1CCOCC1 (stereo not drawn),?,?,i,i
CC(/C=C1\SC(=S)N(NS(=O)(=O)c2ccccc2)C1=O)=C\c1ccccc1,10µM,?,i,i
O=C(CCl)Nc1nc(-c2ccco2)c(-c2ccco2)s1,?,i,i,12.6µM[quencher]
Cc1ccc(Nc2nc(C3CC3)cs2)cc1,?,i,i,?
COc1ccc2c3c(c(=O)oc2c1)C1O[C@](c2ccsc2)(Cc2cc(C#N)ccc21)O3,nt,nt,i,nt
CCN=c1scc(C)n1/N=C/c1cc(Br)c(O)c(Br)c1,?,i,i,?
S=C1Cc2ccccc2N1,0.71µM,?,i,8.9µM[quencher]
COc1cccc([C@@H]2Oc3ccc(Br)cc3C(=O)[C@H]2OC(=O)Nc2ccc(C)c(Br)c2)c1,?,i,i,i
